Shown are actives, neighbours in structure and some others; about 4.5% of the full set was active somewhere.
DAX1 inh-1 – inhibitors of DAX1 repression of SF-1 activated StAR promoter; HEK293T StAR-luciferase reporter, SF-1/DAX-1 repression relief; inhibition, % at 6.8 µM; hit rate 1.1% among 370,000; AID 652010;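 active means inhibition above the mean over all tested compounds plus 3 SD, cut at about 3.6% in these data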;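 further: higher inhibition means more luminescence from relief of DAX-1 repression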
DAX1 inh-2 – inhibits human nuclear receptor DAX1; HEK293 Gal4-DAX1 luciferase reporter, luminescence; inhibition, % at 6.75 µM; hit rate 0.99% among 340,000;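 active means inhibition above the mean over all tested compounds plus 3 SD, cut at about 4.2% in these data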;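 further: inhibition shows as a rise in luminescence from relieved DAX1 repression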
Target sequence (P51843 207-470 limits assumed): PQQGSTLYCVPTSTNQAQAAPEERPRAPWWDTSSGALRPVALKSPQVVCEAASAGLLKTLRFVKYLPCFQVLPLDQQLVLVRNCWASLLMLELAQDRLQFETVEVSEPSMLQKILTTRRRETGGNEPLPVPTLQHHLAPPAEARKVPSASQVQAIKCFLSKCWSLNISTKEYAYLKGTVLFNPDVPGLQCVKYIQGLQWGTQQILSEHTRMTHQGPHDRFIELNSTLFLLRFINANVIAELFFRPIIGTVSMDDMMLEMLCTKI
hgDAF-12 ag – hgDAF-12 agonism, primary luciferase screen. activation, % at 6.8 µM. HEK293 GAL4-hgDAF12 UAS-luciferase reporter, agonist luminescence; normalized to butyrate control. hit rate 1.8% among 370,000. AID 687014;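 active means activation above a cutoff set at the mean of all screened compounds plus 3 SD, cut at about 10% in these data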
ssDAF12 agonist – activates DAF-12 receptor from parasite S. stercoralis. HEK293 ssDAF-12/GRIP1 lit1-tk-luc reporter, luminescence; % of 3 µM dafachronic acid response. activation, % at 6.8 µM. hit rate 1% among 370,000. AID 652126;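 active means activation above the mean over all tested compounds plus 3 SD, cut at about 0.9% in these data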
hcDAF12 agonist – activators of H. contortus DAF-12 nuclear receptor; HEK293 hcDAF-12 lit1-tk-luc reporter, luminescence; 0% DMSO, 100% Δ7-dafachronic acid; activation, % at 6.8 µM; hit rate 1.4% among 370,000; AID 652067;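 active means activation above the mean of all tested compounds plus 3 SD, cut at about 5.5% in these data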
GAA850 FXN act – increases GAA850 frataxin promoter reporter activity. HEK293 lucGAA850 FXN promoter luciferase reporter, 24 h; percent of 10 µM SAHA response. activation, % at 6 µM. hit rate 0.56% among 360,000. AID 540364;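 active means activation above the average of all compounds screened plus 3 SD, cutoff fixed separately per campaign, cut at about 7.5% in these data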
A number is an active result; i = inactive; nt = no result shown.

SMILES	DAX1 inh-1	DAX1 inh-2	hgDAF-12 ag	ssDAF12 agonist	hcDAF12 agonist	GAA850 FXN act
O=c1[nH]ncc(N/N=C\c2cccnc2)c1Cl	i	5.2	i	i	i	i
COc1ccc(C(C(=O)NCc2ccccc2)n2c(=O)c(-c3cc4ccccc4[nH]3)nc3ccccc32)cc1 (stereo unspecified)	i	nt	i	i	i	nt
C#CCNC(=O)C[C@@H]1C(=O)N(CCc2ccc(Cl)cc2)/C2=C/CCCCC[C@@]21C(=O)OCC	i	nt	i	i	i	nt
Cc1occc1-c1nnc(SCC(=O)Nc2ccc3ncccc3c2)n1-c1ccccc1	i	nt	i	i	i	nt
CCOc1ccc(C2N(c3cc(Cl)ccc3OC)C(=O)C3CCCN32)cc1OC (stereo unspecified)	i	5.4	i	i	i	i
CC(=O)N1CCN(C(=O)c2cc3c(s2)CCC(C)C3)CC1 (stereo unspecified)	3.9	i	i	1.0	i	i
C=CCNC(=O)NCC1CCN(Cc2ccc(OC)cc2)CC1	i	nt	i	i	i	nt
COc1ccc(NC(=O)CSc2nnc(-c3n[nH]c4c3CCC4)n2N)cc1	i	nt	i	i	i	nt
O=C(O)C1=C[C@@H](c2ccc(C(F)(F)F)cc2)C[C@@H](OCCCCO)O1	i	i	i	i	i	i
Cc1cccc(NC(=O)C(=O)NCc2ccccn2)c1	i	4.3	i	i	i	i
Cc1ccc(-n2c(SCc3c(Cl)cccc3Cl)nnc2-c2ccco2)cc1	i	nt	i	i	i	nt
COC(=O)c1cc(-c2ccc(OC)c(OC)c2)c(=O)n2c1CCC2	i	nt	i	i	i	nt
CC(CCc1ccccc1)NC(=O)CN1CCOc2ccccc21 (stereo unspecified)	i	i	i	i	i	i
COc1cccc(/C=C(/C#N)c2nc3ccccc3[nH]2)c1OC(C)C(=O)O (stereo unspecified)	i	7.0	i	1.0	i	i
COc1ccc(N=c2sc3ccccc3n2C)cc1	4.5	5.6	11	i	6.1	i
NC(CSC1(c2cccc3ccccc23)c2ccccc2-c2ccccc21)C(=O)O (stereo unspecified)	i	i	i	i	i	i
CCc1cccc2c(C(C)c3ccccc3O)c[nH]c12 (stereo unspecified)	i	nt	i	2.2	i	nt
CCCOc1ccc(CN2CCOCC2)cc1OC	i	5.3	i	i	i	i
CCC(CO)Nc1ccn2nc(-c3cccc(Cl)c3)cc2n1 (stereo unspecified)	3.9	nt	13	i	i	i
Cc1ccccc1OCC(=O)N/N=C/c1cn(Cc2ccccc2)c2ccccc12	i	i	i	i	i	i
O=C(Cc1cccc(F)c1)Nc1ccc2c(c1)CCC2	i	i	i	i	i	i
C/C(=N\NC(=O)c1ccc(N2CCCC2=O)cc1)c1ccccc1	i	i	i	i	i	i
O=C(Nc1cccc([N+](=O)[O-])c1)c1ccc2nsnc2c1	i	i	i	i	i	i
Cc1ccc(-n2c(SCc3ccc(Cl)c(Cl)c3)nnc2-c2ccc(C(C)(C)C)cc2)cc1	i	nt	i	i	i	nt
O=C(CN1C(=O)C2(OCCO2)c2cc(Br)ccc21)NO	i	i	i	i	i	i
SMILES	DAX1 inh-1	DAX1 inh-2	hgDAF-12 ag	ssDAF12 agonist	hcDAF12 agonist	GAA850 FXN act
Cc1ccc(S(=O)(=O)NC2CC(C)(C)N(O)C(C)(C)C2)cc1	i	i	i	i	i	i
COc1ccc(C2=NOC(C(=O)O)C2)cc1 (stereo unspecified)	i	i	i	1.8	i	i
O=S1(=O)CC(O)C(Nc2ccccc2)C1 (stereo unspecified)	i	i	i	i	i	i
COc1ccc(CN2C(NC(=O)OCc3ccccc3)=NC3=CC(C)(C)n4c(=O)n(-c5ccccc5)c(=O)n4C32)c(OC)c1 (stereo unspecified)	i	nt	i	i	i	nt
O=C(/C=C/c1ccccc1)Nc1ccc(Br)cn1	i	i	13	i	i	i
O=C1C(NC(=O)C(F)(F)Br)CCCCN1Cc1cccc(C(F)(F)F)c1 (stereo unspecified)	i	nt	i	i	i	nt
O=C(Nc1cccnc1Cl)c1cc(-c2ccc(Cl)cc2)on1	i	i	i	i	i	i
Cc1ccc2c(c1)c1c3n2CCN(CC#N)C3CCC1 (stereo unspecified)	i	6.5	i	i	i	i
COCC(=O)N1CCCc2ccccc21	i	i	i	i	6.3	i
COc1ccc(CCn2nc(C)c([N+](=O)[O-])c2C)cc1	4.2	i	i	i	i	i
CCOCCCNC(=O)C(Cc1ccccc1)NS(=O)(=O)c1cccc2nsnc12 (stereo unspecified)	i	4.5	i	i	i	i
CCC(=O)Nc1c(-c2ccc3ccccc3c2)nc2ccccn12	i	i	i	i	i	i
COc1cc(/C=C2\SC(N)=NC2=O)cc(Cl)c1O	i	4.4	i	i	i	i
O=C(N/N=C/CCc1ccccc1)c1ccccc1	i	i	10.8	i	i	i
Cc1cc(NC(=O)C(C)SCC(=O)O)no1 (stereo unspecified)	i	i	i	i	i	i
O=C(NCc1cccnc1)c1cc(-c2cccs2)on1	i	i	12	i	i	i
CCOc1ccc(NC(=O)N(C2CCCCC2)C(C)c2ccncc2)cc1 (stereo unspecified)	i	i	i	1.6	i	i
CCOC(=O)c1cc(-c2cccs2)[nH]n1	i	i	i	i	i	i
CSc1cnn(CCC#N)c(=O)n1	i	nt	i	1.2	6.0	nt
COc1ccc2ccccc2c1/C=N/n1cnnc1	i	i	i	i	6.5	i
Nc1ccccc1Sc1ccc(C(=O)c2ccccc2C(=O)O)cc1[N+](=O)[O-]	i	i	i	i	i	i
CS(=O)(=O)N(CC(=O)N1CCOCC1)c1ccc(Cl)cc1	i	i	i	i	6.0	i
CN(C)c1ccc(CNC(=O)C2Cc3c(-c4ccccc4Oc4ccccc4)ccnc3O2)cc1 (stereo unspecified)	i	nt	i	i	i	i
CCN(C(=O)COC(=O)c1cccn1C)C1CCS(=O)(=O)C1 (stereo unspecified)	i	i	i	i	i	i
Cc1[nH]ccc2cc3nc4ccccc4c3cc12	i	i	i	i	5.7	i
Cn1cccc1C(=O)N1CCN(S(=O)(=O)c2cccc3ccccc23)CC1	i	nt	i	i	i	nt
CC(C)c1ccc(/C=C/C(=O)O)cc1	i	4.3	i	i	i	i
COc1ccc(/C=N/S(=O)(=O)c2cccs2)cc1	i	i	i	3.0	i	i
C[C@@H]1/C=C/CC(=O)N[C@H](c2ccccc2)[C@H](C)/C=C/CC(=O)N[C@@H]1c1ccccc1	i	nt	i	i	i	nt
COc1ccc(-n2nc3c(c2NC(=O)COc2ccccc2F)CS(=O)(=O)C3)cc1	i	i	i	i	i	i
